PPARg SRC-2 ag: PPARgamma-driven SRC-2 recruitment agonism | PPARgamma LBD-SRC-2 recruitment, biochemical | activation, % at 8 µM | 200,000 tested, 0.34% active | AID 1032; in the data active = activation above about 22%;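 also: 0% = vehicle and 100% = reference agonist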
PPARg SRC-3 ag: promotes SRC-3 coactivator recruitment by human PPARgamma | 200,000 tested, 0.26% active | P37231 | AID 731 | biochemical PPARgamma/SRC-3 coactivator recruitment assay | activation, % at 8 µM; in the data active = activation above about 23%;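 also: 0% = DMSO and 100% = reference agonist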
SRC3 TRFRET art: flags TR-FRET format artefacts in PPARgamma SRC-3 recruitment agonist screen | TR-FRET artefact counter-screen, PPARgamma/SRC-3 format; active compounds read high | TR-FRET ratio at 8 µM | 99,000 tested, 0.39% active | AID 1048
SRC2 TRFRET art: TR-FRET artefact, counter-screen to PPARgamma/SRC-2 agonist assay | active compounds read high | AID 1049 | TR-FRET ratio at 8 µM | 200,000 tested, 0.4% active
SRC1 TRFRET art: TR-FRET artefact, counter-screen to PPARgamma/SRC-1 agonist assay; TR-FRET detection artefact counter-screen, emission ratio; active compounds read high; TR-FRET ratio at 8 µM; 99,000 tested, 0.34% active; AID 1051; in the data active = TR-FRET ratio above about 2300
PPARg SRC-1 ag: promotes SRC-1 coactivator recruitment by human PPARgamma | P37231 | PPARgamma-SRC-1 coactivator recruitment biochemical assay | activation, % at 8 µM | 200,000 tested, 0.41% active | AID 631; in the data active = activation above about 19%;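 also: 0% = DMSO and 100% = reference agonist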
PPARg SRC2 ag: human PPARgamma SRC-2 recruitment agonism, confirmation. shares compounds with PPARg SRC-3 ag. biochemical SRC-2 recruitment by PPARgamma. activation, % at 8 µM. 790 tested, 52% active; in the data active = activation above about 22%;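 also: 0% = vehicle alone and 100% = reference agonist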
PPARg SRC1 conf: confirmation of agonists of SRC-1 recruitment by human PPARgamma. shares compounds with PPARg SRC-3 ag. PPARgamma–SRC-1 coactivator recruitment biochemical assay. activation, % at 8 µM. 790 tested, 43% active; in the data active = activation above about 20%;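 also: 0% = vehicle wells and 100% = reference agonist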
PPARg SRC3 conf: human PPARgamma SRC-3 recruitment agonism, confirmation; activation, % at 8 µM; biochemical PPARgamma-SRC-3 coactivator recruitment, agonist mode; shares compounds with PPARg SRC-3 ag; AID 1301; 790 tested, 29% active; in the data active = activation above about 24%;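 also: 0% = vehicle wells and 100% = reference agonist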
Target sequence (P37231 whole entry, looked up): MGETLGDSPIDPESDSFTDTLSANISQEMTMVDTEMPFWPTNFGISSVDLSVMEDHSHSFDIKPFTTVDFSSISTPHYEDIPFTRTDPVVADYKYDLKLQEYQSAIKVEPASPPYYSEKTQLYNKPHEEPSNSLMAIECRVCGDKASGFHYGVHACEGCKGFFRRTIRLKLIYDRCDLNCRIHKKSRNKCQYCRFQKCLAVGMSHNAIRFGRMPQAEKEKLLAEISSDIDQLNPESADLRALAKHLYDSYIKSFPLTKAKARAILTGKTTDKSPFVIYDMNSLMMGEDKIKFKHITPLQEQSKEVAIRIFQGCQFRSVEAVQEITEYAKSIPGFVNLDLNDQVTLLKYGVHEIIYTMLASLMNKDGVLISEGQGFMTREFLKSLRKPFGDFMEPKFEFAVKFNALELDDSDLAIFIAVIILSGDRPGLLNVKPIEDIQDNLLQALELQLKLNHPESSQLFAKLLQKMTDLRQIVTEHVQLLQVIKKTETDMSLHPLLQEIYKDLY
Target sequence (Q9Y6Q9 whole entry, looked up): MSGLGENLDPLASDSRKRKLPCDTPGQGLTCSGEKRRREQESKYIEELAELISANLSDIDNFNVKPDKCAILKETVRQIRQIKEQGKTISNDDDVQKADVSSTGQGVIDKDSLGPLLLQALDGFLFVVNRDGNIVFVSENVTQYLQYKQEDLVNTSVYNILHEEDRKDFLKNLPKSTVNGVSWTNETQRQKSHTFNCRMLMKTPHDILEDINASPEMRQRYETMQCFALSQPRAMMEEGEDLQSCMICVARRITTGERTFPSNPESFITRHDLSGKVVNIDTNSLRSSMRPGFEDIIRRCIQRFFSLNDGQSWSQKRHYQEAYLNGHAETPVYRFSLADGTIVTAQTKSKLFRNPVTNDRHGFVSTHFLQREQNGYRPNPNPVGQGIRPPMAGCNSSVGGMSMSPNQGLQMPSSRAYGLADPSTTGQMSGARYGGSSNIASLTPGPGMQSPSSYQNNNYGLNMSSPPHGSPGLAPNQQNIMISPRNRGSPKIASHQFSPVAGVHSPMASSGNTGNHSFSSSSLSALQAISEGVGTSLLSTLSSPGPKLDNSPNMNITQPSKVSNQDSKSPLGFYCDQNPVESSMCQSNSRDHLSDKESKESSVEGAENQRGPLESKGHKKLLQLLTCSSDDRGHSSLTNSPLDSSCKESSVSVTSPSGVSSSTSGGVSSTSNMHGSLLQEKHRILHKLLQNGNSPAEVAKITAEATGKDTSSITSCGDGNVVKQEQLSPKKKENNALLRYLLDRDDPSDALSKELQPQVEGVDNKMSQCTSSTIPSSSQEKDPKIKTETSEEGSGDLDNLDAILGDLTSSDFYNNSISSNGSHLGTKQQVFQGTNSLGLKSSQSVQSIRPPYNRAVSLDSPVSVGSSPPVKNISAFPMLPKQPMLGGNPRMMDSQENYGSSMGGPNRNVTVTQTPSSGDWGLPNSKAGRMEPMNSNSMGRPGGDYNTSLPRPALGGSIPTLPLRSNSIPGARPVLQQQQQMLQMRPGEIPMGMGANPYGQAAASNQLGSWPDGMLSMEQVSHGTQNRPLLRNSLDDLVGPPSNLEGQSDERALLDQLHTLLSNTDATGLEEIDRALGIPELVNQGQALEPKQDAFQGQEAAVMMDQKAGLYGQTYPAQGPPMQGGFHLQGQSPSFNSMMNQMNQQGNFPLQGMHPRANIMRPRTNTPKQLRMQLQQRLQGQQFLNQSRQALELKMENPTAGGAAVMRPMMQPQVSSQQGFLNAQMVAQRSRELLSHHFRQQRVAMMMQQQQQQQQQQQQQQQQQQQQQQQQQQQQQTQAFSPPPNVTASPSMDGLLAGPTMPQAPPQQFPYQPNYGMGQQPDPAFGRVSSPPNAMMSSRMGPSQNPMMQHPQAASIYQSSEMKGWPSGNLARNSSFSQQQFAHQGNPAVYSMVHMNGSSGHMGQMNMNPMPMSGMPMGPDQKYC
Starred values were filed as active, the others as inactive; . = not tested or not shown. This is a sample that favours compounds with a hit; in the whole collection about 0.84% have one here. Rule as the data show it, unless noted: active = TR-FRET ratio above about 2000; inactive = the rest.

SMILES	PPARg SRC-2 ag	PPARg SRC-3 ag	SRC3 TRFRET art	SRC2 TRFRET art	SRC1 TRFRET art	PPARg SRC-1 ag	PPARg SRC2 ag	PPARg SRC1 conf	PPARg SRC3 conf
O=C1CCCN1CCCNC(=S)Nc1ccc(Nc2ccccc2)cc1	14	11	1767	1621	2144	24*	9	5	5
Cc1ccc(/C=C/C(=O)Nc2ccc(N(C)C)cc2)o1	25*	15	1522	1841	2095	25*	9	6	3
Cc1ccc(-n2c(=S)[nH]c3c(oc4ccccc43)c2=O)cc1C	18	5	2010	1894	1933	9	.	.	.
Fc1cccc(CSc2ncnc3c2oc2ccccc23)c1	45*	42*	.	2464*	.	36*	39*	27*	27*
CN(C(=S)NC(=O)Cc1ccccc1)c1ccccc1	0	2	1653	1474	1682	4	.	.	.
COCCNC(=O)C(c1ccc(C)o1)N(C(=O)Cn1nnc2ccccc21)c1ccccc1 (stereo not given)	-9	-2	1503	1461	1651	-4	.	.	.
Cc1cc(NS(=O)(=O)c2ccc(Br)s2)no1	1	-4	.	1545	.	8	.	.	.
COc1ccc(S(=O)CC(=O)Nc2ccc(Cl)cc2Cl)cc1 (stereo not given)	3	5	1641	1664	1634	-5	.	.	.
COc1ccc(Oc2nc3ccccc3n(C)c2=O)cc1	8	7	.	1546	.	-3	.	.	.
O=C(O)c1cn(Cc2ccccn2)c(=O)c2ccccc12	1	-2	1822	1678	1587	7	.	.	.
CCOc1ccc2c(c1)nc(SCC(=O)c1ccc(Br)s1)n2C	29*	28*	.	1968	.	20*	35*	26*	25*
CCn1c(=S)ccc2ccc(OC)cc21	39*	40*	.	2084*	.	21*	9	4	6
CCC(OC(=O)c1cc2sccc2n1C)C(=O)NCC1CCCO1 (stereo not given)	11	11	.	1531	.	22*	12	17	17
O=C(COC(=O)c1ccccc1NC(=O)c1ccco1)NC1CC1	13	-3	1562	2060*	2082	1	.	.	.
C/C(CC(=O)NC(C)(C)C)=N\NC(N)=S	9	1	1702	1781	2014	21*	6	2	3
Cc1cc2nc(CSc3ccccc3)cc(=O)n2[nH]1	2	-3	1582	1596	1800	6	.	.	.
Clc1ccc(-c2ccc(-c3nn4c(-c5ccco5)nnc4s3)o2)cc1	5	-6	.	1589	.	10	.	.	.
O=C(Nc1ccc2nc(-c3cccs3)[nH]c2c1)c1cccs1	-1	1	.	1449	.	-2	.	.	.
C(=N\Nc1nc2ccccc2[nH]1)/c1cccs1	10	28*	.	1564	.	15	10	11	7
O=C(CSc1ncnc2c1oc1ccccc12)NCc1ccc(F)cc1	71*	63*	.	3344*	.	58*	48*	34*	29*
CCN(C(=O)COC(=O)c1cc(-c2cccc3ccccc23)nc2ccccc12)C1CCS(=O)(=O)C1 (stereo not given)	22*	10	2078*	1710	2115	11	10	8	5
CCCC(=O)C1=C(O)C(C(=O)OC)C(C)(C)CC1=Nc1ccc(N)cc1 (stereo not given)	2	1	.	1498	.	5	.	.	.
COC(=O)c1sccc1NC(=O)c1cc(-c2cccc(C)c2)nc2ccccc12	26*	13	.	2058*	.	9	2	5	2
CN(C)c1nnnn1-c1cccc(Oc2ncc(C(F)(F)F)cc2Cl)c1	0	4	1449	1460	1561	-9	.	.	.
CCOC(=O)C1(C)NC(c2cccs2)C2C(=O)N(c3ccc(OC)cc3)C(=O)C21 (stereo not given)	0	0	1473	1492	1865	-1	.	.	.
SMILES	PPARg SRC-2 ag	PPARg SRC-3 ag	SRC3 TRFRET art	SRC2 TRFRET art	SRC1 TRFRET art	PPARg SRC-1 ag	PPARg SRC2 ag	PPARg SRC1 conf	PPARg SRC3 conf
O=C(CSc1nc2scc(-c3ccco3)c2c(=O)n1-c1ccccc1)N1CCOCC1	35*	37*	.	2021*	.	23*	26*	21*	19
O=C(OCn1ncc(Br)c(Br)c1=O)c1ccccc1Cl	19	21	.	1784	.	6	.	.	.
COc1ccc(-c2nc3ccccc3c(=O)n2CCOc2cc(C)ccc2C)cc1	14	-2	1415	1716	1600	-8	.	.	.
C=CCn1c(NS(=O)(=O)c2ccccc2)c(S(=O)(=O)c2ccc(C)cc2)c2nc3ccccc3nc21	24*	48*	1561	1450	1803	39*	4	7	10
CC(Sc1nnc(-c2cccnc2)n1-c1ccccc1F)C(=O)N1CCCc2ccccc21 (stereo not given)	4	-3	1330	1410	1781	-1	.	.	.
C#CCn1c(=NC(=O)c2sc3ccccc3c2Cl)sc2cc(S(N)(=O)=O)ccc21	33*	16	2062*	2057*	2366*	13	33*	22*	15
CC(NC(=O)CSC(=S)N(C)C)C12CC3CC(CC(C3)C1)C2 (stereo not given)	3	-6	1613	1672	2027	11	.	.	.
CN(Cc1ccccc1)S(=O)(=O)c1ccc(Cl)nc1	3	12	.	1574	.	6	.	.	.
O=C(Nc1ccc(-c2nc3ccc(NC(=O)c4cccs4)cc3[nH]2)cc1)c1cccs1	27*	12	.	1552	.	21*	11	1	5
COc1ccc(-c2nc(-c3cccs3)c(-c3cccs3)[nH]2)cc1OC	28*	30*	.	2267*	.	23*	35*	31*	26*
CC(=O)c1sc(Nc2ccc(C)cc2)nc1C	9	2	1514	1619	2030	6	.	.	.
O=C(CSc1nnc(-c2cccs2)n1-c1ccccc1)Nc1ccccc1	64*	31*	.	1837	.	46*	20	17	9
COc1ccc2nc(SC)c(C#N)cc2c1	11	27*	2738*	1641	2037	8	75*	58*	43*
Cc1ccc(OC/C(O)=C(\C#N)c2nc3ccccc3s2)cc1	2	-4	1383	1565	1627	-1	.	.	.
CCC(NC(=O)c1ccccc1NC(=O)c1ccco1)C(=O)NC1CCCCC1 (stereo not given)	25*	12	.	2076*	.	11	10	8	4
O=C(Cc1ccccc1)Nc1nnc(-c2ccco2)s1	31*	37*	.	2292*	.	37*	31*	24*	18
CCSC1=NSC2=NC(=O)/C(=C\c3coc4ccccc4c3=O)C(=N)N12	13	23*	1460	1696	1609	8	9	8	20
CN(C)C(=O)c1ccc(N/C=C(\C=O)c2nc3ccccc3o2)cc1	0	5	1544	1635	1862	0	.	.	.

Screening results from PubChem.
